Data on 90 compounds can be found in PubChem BioAssay AID743279 (National Center for Advancing Translational Sciences (NCATS), 2014).

Structures are written as SMILES. Among all 360,000 compounds or so, about 17,000 (4.7%) were called active. Inconclusive results (about 5%) are left out. For the sample, actives were picked, then their nearest neighbours and some compounds at random. Values without a mark were called inactive. No stated cut-off is given here; in the data, active means activity change below about -50%; inconclusive means mostly about -30% to -49%; inactive means weaker than that.
On the % scale 0 is the no-effect control and ±100 the full control effect.

The assay can be described thus: qHTS for Inhibitors of Inflammasome Signaling: IL-1-beta AlphaLISA Primary Screen. As to conditions: THP-1 LPS/ATP IL-1B secretion, 16 h; at 57.5 µM, hits give low values. Summed up:
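THP-1 cells pretreated 1 hr with compounds (up to 57.5 uM final), then stimulated with LPS (250 ng/mL final) plus ATP (1.25 mM final); secreted IL-1B measured by AlphaLISA after 16 hr, decreased signal indicating inhibition.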
A general note: Quantitative high-throughput screening tests each substance at several concentrations.
Regarding `CC(=O)N=c1ncn(CC(COC(C)=O)OC(C)=O)c2nc[nH]c12` (stereo not given), the activity change is -17.6%.

For the compound `CCC(C)c1ccccc1NC(=O)CN(C)CC(=O)Nc1ccccc1SC` (stereo not given), the activity change is -1.52%.

For `CCNC(=O)C1(C)CCCN(C(=O)c2c(C)noc2C)C1` (stereo not given), the activity change is 25%. As for `Cc1ccc(C(=O)N/C(=C/c2ccc(-c3cccc([N+](=O)[O-])c3)o2)C(=O)NCCCN(C)C)cc1`, the activity change is -105% (active).

As to `COc1ccc(CCc2nnc(CCC(=O)NCc3cnn(-c4ccccc4C)c3)o2)cc1`, the activity change was 0%. As for `CC1CC(C)CN(CC(=O)N2c3ccccc3CCc3ccccc32)C1` (stereo not given), the figure is -6.12%; as for `C=CCCC(=O)N1C[C@H]2CON(C)[C@H]2C[C@H]1c1cccc(Nc2ccccc2)c1`, -2.63%; as for `C[C@H](CO)N1C[C@H](C)[C@@H](CN(C)S(=O)(=O)c2ccc(Oc3ccccc3)cc2)OCc2cn(nn2)CCCC1=O`, 4.67%.

For the compound `COc1ccc(OC)c(/C=C/C(=O)OCC(=O)Nc2ccc3c(c2)OCCO3)c1`, the activity change was 37.8%.

Take `COc1ccc(NC(=O)C2Cc3c(-c4cccc(NC(C)=O)c4)ccnc3O2)cc1OC` (stereo not given): the activity change was -14.1%. To `CC(=O)Nc1cccc(Nc2ccc(C#N)cc2)c1` belongs -18.3%; to `Cc1nc2ccccn2c(=O)c1NC(=O)c1ccc(Br)o1`, 9.2%; to `O=C1[C@H]2[C@@H](c3ccc(C(F)(F)F)cc3)N[C@]3(CCCN(Cc4ccc(Br)cc4)C3=O)[C@H]2C(=O)N1Cc1ccccc1`, -13.1%. Regarding `COc1ccc(-c2nc3ccc(Br)cn3c2Cc2ccc(C)cc2)cc1OC`, the activity change was -15.5%. To `O=C(Cc1ccc(NC(=O)C2CCCN(C(=O)C3CCCCC3)C2)cc1)Nc1cccc(C(=O)N2CCCCC2)c1` (stereo not given) belongs -3.57%; to `COc1ccc(CCNC(=O)CN(c2ccccc2)S(=O)(=O)c2ccccc2)cc1`, 15.3%; to `CN1CCN(c2ccc([N+](=O)[O-])c(Sc3nc4ccccc4[nH]3)c2)CC1`, -26.9%. Take `COc1ccc(-c2c(C#Cc3ccccc3)c3ccccc3n2C)cc1`: the activity change is -16.3%.

With `CCOC(=O)C1=C(O)/C(=C/c2cc(C)n(-c3ccccc3)c2C)N=C1C`, the activity change is -9.27%. As for `CC1(C)CC(=O)C2=C(C1)N=C1SCCC(=O)N1C2c1ccc(C(F)(F)F)cc1` (stereo not given), the figure is 0.519%; as for `C[C@H](NC(=O)CC[C@H]1O[C@@H](n2ccc(=O)[nH]c2=O)[C@H](O)[C@@H]1O)c1cccc2ccccc12`, 0%; as for `O=C(N[C@H]1C/C=C\C(c2cccc(F)c2)N(Cc2ccccc2)C(=O)C1)OCC1c2ccccc2-c2ccccc21` (stereo not given in full), -10%.

`CCOC(=O)[C@]12CCCC=C1N(CCC1=CCCCC1)C(=O)[C@H](CC(=O)N1CCN(C(=O)c3ccco3)CC1)C2`: the activity change is -5.52%.

`COc1cccc(Nc2nc(N)c([N+](=O)[O-])c(NCc3ccco3)n2)c1`: the activity change was -69.4% (active).

Consider `O=C(COC(=O)c1cccc(Cl)c1Cl)NC1CCCCCC1`, for which the activity change is 4.38%. As for `Cc1nc(-c2ccccc2)sc1C(=O)/C=C/c1ccccc1`, the figure is -84.3% (active). As to `Cc1ccc2cccc(OCCCOc3ccccc3CO)c2n1`, the activity change was -5.38%. As for `O=[N+]([O-])c1ccc(NCCCN2CCOCC2)c(Cl)c1`, the figure is -21.3%. As for `CCN(CC)CCOC(=O)c1ccc(NC(=O)CNC(=O)c2ccccc2)cc1`, the figure is 7.44%. As for `CC(=O)Nc1cccc(-c2csc(Nc3cccc(C)n3)n2)c1`, the figure is -56.6% (active).

In the case of `Cc1ccccc1-c1cc(C(=O)NCC2CC2)n(CC2CC(c3cccnc3)=NO2)n1` (stereo not given), the activity change was -18.9%. As for `COC(=O)Cc1c(-c2[nH]c3ccccc3c2CC(=O)OC)[nH]c2ccccc12`, the figure is 0%. As for `COc1cc(C(=O)N2CCN(C)CC2)cc(OC)c1OC`, the figure is 42.7%; as for `NC(N)=N/N=C/c1ccc(OCc2ccc(Cl)cc2Cl)cc1`, -97.9% (active); as for `O=C(Nc1cccnc1)c1ccc(Cl)cc1[N+](=O)[O-]`, 0%. As for `O=C(/C=C/c1ccc(Cl)cc1Cl)NCc1ccco1`, the figure is -10.5%; as for `Clc1ccc2nc(-c3ccccc3)nc(C(Cl)Cl)c2c1`, 42.9%; as for `CC(=O)OCc1cc(=O)n(C)c(=O)n1C`, 18.2%.

In the case of `Cc1cc(C)nc(SCC(=O)N(C)C)n1`, the activity change was 0%.

Turning to `CSc1ccc(CN2C(=O)NC3(CCCCCC3)C2=O)cc1`, the activity change was -60.4% (active).

On to `Cc1cccc(C)c1NC(=O)C(Cl)C(=O)c1ccccc1` (stereo not given), for which the activity change was -95.8% (active).

As for `O=Cc1cn(CCOc2ccc(F)cc2)c2ccccc12`, the activity change was -5.47%.

`CCOc1ccc(C2c3[nH]c4ccccc4c3CCN2Cc2cn(CC)nc2C)cc1` (stereo not given): the activity change is 18.2%. To `CN(CC(=O)Nc1ccccc1[N+](=O)[O-])Cc1ccc(Br)cc1` belongs -6.83%. To `Nc1ccc(C(=O)N2CCN(S(=O)(=O)c3ccc(Cl)cc3)CC2)cc1[N+](=O)[O-]` belongs -21.1%; to `CNc1cncc(-c2cccc(C(=O)N3CCOCC3)c2)n1`, -12.2%. As for `CCc1cc(=O)oc2cc(OCC(=O)N3CCCc4ccccc43)ccc12`, the figure is -60.9% (active); as for `Cc1ccccc1CN1C(=O)CSCC1(C)C(=O)Nc1c(C)cccc1C` (stereo not given), -3.26%.

As for `CCN(CC)C(=O)C1CCCN(Cc2cccc(Cl)c2)C1` (stereo not given), the activity change was -7.01%.

Consider `CCCc1c(-c2ccccc2F)ncn1Cc1ccccc1OC`, for which the activity change was -24.5%. To `COc1cc(/C=C/C(=O)N2c3ccccc3Sc3ccc(C(F)(F)F)cc32)cc(OC)c1OC` belongs -1.9%; to `Nc1nc(CSc2nnnn2-c2ccccc2)nc(Nc2ccccc2)n1`, -29.1%; to `CCCCN1C(=O)C(CC(=O)NCc2cccs2)CC(C(=O)N2CCOCC2)=C1C` (stereo not given), 34.2%. As for `COc1ccc(Nc2ccc3ccccc3c2)cc1`, the activity change was -4.37%. `CC1(Oc2cccc(F)c2)CCN(Cc2ccccc2OC(F)F)C1` (stereo not given): the activity change is 29.5%. To `COC(=O)C1=CO[C@@H](O[C@@H]2O[C@H](CO)[C@@H](O)[C@H](O)[C@H]2O)C2C1C[C@H](O)[C@@H]2C` (stereo not given in full) belongs 15.4%; to `O=C(CC(c1ccccc1)c1ccccc1)NCC(O)c1ccc([N+](=O)[O-])cc1` (stereo not given), -69.4% (active); to `Cc1ccc(Cc2nnc(SCC(=O)Nc3ccccc3C)[nH]c2=O)cc1`, 19.7%.

Regarding `O=C(Nc1ccc(Cl)cc1)Nc1nnc(/C=C/c2ccccc2)s1`, the activity change was 11.5%. As to `FC(F)(F)Oc1ccccc1C(c1nnnn1C1CCCCC1)N1CCN(C/C=C/c2ccccc2)CC1` (stereo not given), the activity change was -26.5%. As for `O=S(=O)(c1ccc(Br)cc1)c1nc(-c2ccccc2)oc1NCc1cccnc1`, the figure is -18.2%. As for `C/C=C/c1ccc(OCCCCN2CCC(C)CC2)c(OC)c1`, the figure is -54% (active). As for `CCc1ccc2c(c1)cc(CN(C(=S)Nc1ccccc1Cl)C1CC1)c1nnnn12`, the figure is 14.3%; as for `CCOC(=O)NC(=O)/C(C#N)=C\c1ccccc1`, 3.54%. As for `Cc1cccc(CN2CCN(C3CN(Cc4ccccc4)S(=O)(=O)C3)CC2)c1` (stereo not given), the activity change is 5.62%. As for `N#Cc1ccc(-c2nc3c(Cl)cc(C(F)(F)F)cn3c2Cc2ccccc2C(F)(F)F)cc1`, the figure is 23.1%; as for `O=C1C=C(c2ccc(Cl)cc2)C(=O)N1Nc1ccccc1`, -76.1% (active); as for `CN(C)c1nc(=Nc2cccc(Cl)c2)ss1`, -9.51%. To `CCOC(=O)c1c(NC(=S)SC)sc(C(=O)N2CCc3ccccc3C2)c1C` belongs 1.46%.

Turning to `O=C(c1cc(COc2ccc(F)cc2F)on1)N1CCOCC1`, the activity change was 4.05%. To `COc1ccc(CC2(CO)CCN(Cc3cnn(C)c3)CC2)cc1` belongs 12.5%; to `Cc1ccc(N(C(=O)Cc2cccs2)C(C(=O)NCC2CCCO2)c2ccncc2)cc1` (stereo not given), -6.16%; to `CC1C(C)N(C(=O)CCl)c2ccccc2N1C(=O)CCl` (stereo not given), -101% (active). To `O=C(C(Cl)Cl)N1CCN(c2ccccn2)CC1` belongs 1.16%. As to `O=S(=O)(NCCc1ccccn1)c1cc(Cl)cc(Cl)c1O`, the activity change is 0%. In the case of `COc1cc2c(cc1OC)C(C)N(S(=O)(=O)c1cnc(Cl)c(Cl)c1)CC2` (stereo not given), the activity change is -97.4% (active). As for `CCOC(=O)Nc1sc(C(=O)N(C)C)c(C)c1C(=O)OCC`, the figure is 20.1%. To `Cc1ccsc1CNn1cnnc1SCc1ccccc1F` belongs -6.1%; to `Cc1cccn2c(=O)c(/C=C(\C#N)C(N)=O)c(N3CCCCCC3)nc12`, -18.7%; to `COC(=O)C(Cc1c[nH]c2ccccc12)NC(=O)CCNC(=O)c1ccco1` (stereo not given), 19.3%.

With `Cc1ccc2nc(N(CCN(C)C)C(=O)C3=COCCO3)sc2c1`, the activity change is -6.05%. For `OCCC1CN(Cc2cccc(OC3CCCC3)c2)CCN1Cc1ccsc1` (stereo not given), the activity change was -20.7%. As for `CCOc1ccccc1Oc1cn[nH]c1-c1ccc(OC)cc1O`, the figure is 18.7%; as for `S=C(c1ccccc1)N1CCCC1`, 9.49%; as for `CCCCCc1c(Cc2ccccc2)ncn1CCc1ccccc1OC`, -55.8% (active). As for `COc1cccc(CC2(CO)CCCN(Cc3ccc(OC(F)F)cc3)C2)c1` (stereo not given), the figure is -9.05%. For the compound `COc1ccc(OC)c(-c2csc(NC(=O)COC(=O)C3CC3)n2)c1`, the activity change is -8.53%.

In the case of `Cc1cc(NC(=O)Nc2ccccc2[N+](=O)[O-])no1`, the activity change is -17.8%. Turning to `O=C(Cc1ccc(Cl)c(Cl)c1)Nc1ccc(SC(F)F)cc1`, the activity change is -96% (active). To `CN(CCCNC(=O)CN1C(=O)CC(C)(C)S(=O)(=O)c2ccccc21)C1CCCCC1` belongs 0%.
